DAX1 inh-1: inhibitors of human orphan nuclear receptor DAX1 (NR0B1). inhibition, % at 6.75 µM. HEK293 Gal4-DAX1 luciferase reporter, luminescence. P51843. 340,000 tested, 0.99% active;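 active = inhibition above the mean over all tested compounds plus 3 SD, cut at about 4.2% in these data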;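 note: inhibition shows as a rise in luminescence from relieved DAX1 repression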
Target sequence (P51843 207-470 limits assumed): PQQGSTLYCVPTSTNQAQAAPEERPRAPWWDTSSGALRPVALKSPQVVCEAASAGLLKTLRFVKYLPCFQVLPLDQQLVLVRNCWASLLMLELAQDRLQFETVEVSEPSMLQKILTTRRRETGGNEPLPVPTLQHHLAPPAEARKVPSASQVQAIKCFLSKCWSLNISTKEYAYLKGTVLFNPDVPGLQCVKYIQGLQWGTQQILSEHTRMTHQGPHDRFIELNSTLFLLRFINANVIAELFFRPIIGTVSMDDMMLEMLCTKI
ssDAF12 agonist: activators of S. stercoralis DAF-12 nuclear receptor. activation, % at 6.8 µM. HEK293 ssDAF-12/GRIP1 lit1-tk-luc reporter, luminescence; % of 3 µM dafachronic acid response. AID 652126. 370,000 tested, 1% active;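 active = activation above the mean over all tested compounds plus 3 SD, cut at about 0.9% in these data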
PolyA inhibitor: inhibitors of polyadenylation in S. cerevisiae; S. cerevisiae SKY197-pL101 polyadenylation reporter, beta-gal luminescence; efflux-impaired pdr1/pdr3 knockout yeast; score 100 = 6 SD above DMSO; activity score, % at 12 µM; 300,000 tested, 0.02% active; AID 1875;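 active = lowest replicate activity score at least 50, where 100 means six control SD above control mean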;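 note: yeast exposed to compound for 9 h at 30 °C; higher score means more reporter readthrough which indicates perturbed polyadenylation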
hgDAF-12 ag: agonists of H. glycines DAF-12 nuclear receptor | activation, % at 6.8 µM | HEK293 GAL4-hgDAF12 UAS-luciferase reporter, agonist luminescence; normalized to butyrate control | 370,000 tested, 1.8% active;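 active = activation above a cutoff set at the mean of all screened compounds plus 3 SD, cut at about 10% in these data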
DAX1 inh-2: blocks DAX1 repression of SF-1 activated StAR promoter; AID 652010; HEK293T StAR-luciferase reporter, SF-1/DAX-1 repression relief; 370,000 tested, 1.1% active; inhibition, % at 6.8 µM;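 active = inhibition above the mean over all tested compounds plus 3 SD, cut at about 3.6% in these data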;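 note: higher inhibition means more luminescence from relief of DAX-1 repression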
hcDAF-12 act: H. contortus DAF-12 activation, primary screen; HEK293 hcDAF-12 lit1-tk-luc reporter, luminescence; 0% DMSO, 100% Δ7-dafachronic acid; activation, % at 6.8 µM; 370,000 tested, 1.4% active;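 active = activation above the mean of all tested compounds plus 3 SD, cut at about 5.5% in these data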
A number is an active result. An excerpt weighted towards active compounds, which were near 4.1% of everything screened.

For O=C1NC(=Nc2ccccc2)S/C1=C\c1ccccc1 the results were DAX1 inh-1 inactive, ssDAF12 agonist 1.0, PolyA inhibitor inactive, hgDAF-12 ag inactive, DAX1 inh-2 inactive and hcDAF-12 act inactive.
`Cn1cc(Br)c(C(=O)NNC(=O)Nc2ccccc2C(F)(F)F)n1` gave DAX1 inh-1 4.2, ssDAF12 agonist inactive, PolyA inhibitor inactive, hgDAF-12 ag inactive, DAX1 inh-2 inactive and hcDAF-12 act inactive.
NS(=O)(=O)c1ccc(CCNC(=O)c2coc3ccccc3c2=O)cc1 was read as DAX1 inh-1 inactive, ssDAF12 agonist inactive, PolyA inhibitor inactive, hgDAF-12 ag inactive, DAX1 inh-2 inactive and hcDAF-12 act inactive.
For Cn1cccc1C(=O)C(=O)Nc1ccccc1C(F)(F)F the results were DAX1 inh-1 4.4, ssDAF12 agonist inactive, PolyA inhibitor inactive, hgDAF-12 ag inactive, DAX1 inh-2 inactive and hcDAF-12 act inactive.
`Cc1cccc(NC(=O)CN2CCN(C(=O)c3ccc(-c4nc5ccccc5s4)o3)CC2)c1C` gave DAX1 inh-1 inactive, ssDAF12 agonist inactive, hgDAF-12 ag inactive, DAX1 inh-2 4.0 and hcDAF-12 act inactive.
C/C(=N\NC(=O)c1nnn(-c2nonc2N)c1CN1CCc2ccccc21)c1ccccc1O was read as DAX1 inh-1 inactive, ssDAF12 agonist inactive, PolyA inhibitor inactive, hgDAF-12 ag inactive, DAX1 inh-2 inactive and hcDAF-12 act 5.6.
COC(=O)C1=C(C)N(Cc2ccccc2C(F)(F)F)C(=NCc2ccc(OC)cc2)NC1c1ccc(C(F)(F)F)cc1 (stereo not drawn) was read as ssDAF12 agonist inactive, hgDAF-12 ag inactive, DAX1 inh-2 inactive and hcDAF-12 act inactive.
CC1CCCCC1NC(=O)C1CCN(S(=O)(=O)c2ccc3c(c2)CCC(=O)N3)CC1 (stereo not drawn) was read as DAX1 inh-1 5.1, ssDAF12 agonist inactive, PolyA inhibitor inactive, hgDAF-12 ag inactive, DAX1 inh-2 inactive and hcDAF-12 act inactive.
O=C(O)c1ccc(-c2nc(-c3cccc(C(F)(F)F)c3)cs2)cc1 was read as DAX1 inh-1 inactive, ssDAF12 agonist inactive, PolyA inhibitor inactive, hgDAF-12 ag inactive, DAX1 inh-2 inactive and hcDAF-12 act inactive.
For CC1(O)C(=O)C2(C)C=CC1C1C(=O)N(c3ccccc3)C(=O)C12 (stereo not drawn) the results were ssDAF12 agonist inactive, hgDAF-12 ag inactive, DAX1 inh-2 inactive and hcDAF-12 act inactive.
`CO[C@@H]1CN(C)C(=O)c2ccc(NS(=O)(=O)c3c(C)noc3C)cc2OC[C@@H](C)NC[C@@H]1C` gave ssDAF12 agonist inactive, hgDAF-12 ag inactive, DAX1 inh-2 inactive and hcDAF-12 act inactive.
O=[N+]([O-])c1ncccc1OCc1ccc(Br)cc1F was read as DAX1 inh-1 inactive, ssDAF12 agonist inactive, PolyA inhibitor inactive, hgDAF-12 ag 10.6, DAX1 inh-2 inactive and hcDAF-12 act inactive.
For CC(=NNC(=O)c1cc(C)oc1C)c1ccc(Br)s1 the results were DAX1 inh-1 inactive, ssDAF12 agonist inactive, hgDAF-12 ag inactive, DAX1 inh-2 inactive and hcDAF-12 act inactive.
For N/C(=N\N=C\c1ccc([N+](=O)[O-])cc1)c1nonc1N the results were DAX1 inh-1 inactive, ssDAF12 agonist inactive, PolyA inhibitor inactive, hgDAF-12 ag 10.7, DAX1 inh-2 inactive and hcDAF-12 act inactive.
Screening Clc1ccc(-c2nnc(CCc3ccccc3)o2)c(Cl)c1 returned DAX1 inh-1 inactive, ssDAF12 agonist inactive, PolyA inhibitor inactive, hgDAF-12 ag inactive, DAX1 inh-2 inactive and hcDAF-12 act 5.8.
For COC(=O)C1=C(C)N(Cc2ccccc2C(F)(F)F)C(=NCc2ccccc2)NC1c1ccc(Cl)cc1 (stereo not drawn) the results were ssDAF12 agonist inactive, hgDAF-12 ag inactive, DAX1 inh-2 inactive and hcDAF-12 act inactive.
`OCCNc1nc(Nc2ccc(O)cc2)nc2ccccc12` gave DAX1 inh-1 5.8, ssDAF12 agonist inactive, PolyA inhibitor inactive, hgDAF-12 ag inactive, DAX1 inh-2 inactive and hcDAF-12 act inactive.
`Cn1cc(Cc2ccc(C(=O)NCc3ccccc3)cn2)c2ccccc21` gave ssDAF12 agonist inactive, hgDAF-12 ag inactive, DAX1 inh-2 inactive and hcDAF-12 act inactive.
`O=C(Nc1ccc(-c2cn3ccccc3n2)cc1)c1cccs1` gave DAX1 inh-1 inactive, ssDAF12 agonist inactive, PolyA inhibitor inactive, hgDAF-12 ag 12, DAX1 inh-2 inactive and hcDAF-12 act inactive.
Screening O=C(CSc1cn(CC(=O)N2CCOCC2)c2ccccc12)N1CCOCC1 returned DAX1 inh-1 inactive, ssDAF12 agonist inactive, PolyA inhibitor inactive, hgDAF-12 ag inactive, DAX1 inh-2 inactive and hcDAF-12 act inactive.

High-throughput results from PubChem BioAssay.
